# About 7,900 targets were measured; listed, in parts, are those with a hit and a random draw of the rest. About 0.6% of all pairs of compound and target were hits. A number with no mark means an inactive call.
# Columns and labels:
# Experiment in all cases: log2 fold change, soluble protein after heating vs DMSO (PISA); higher = thermal stabilisation; K562 cells, 10 uM, 30 min; active = over 0.2 and 3.5 SD of the protein, either way, in both replicates (recomputed)
# [1] = compound: CC[C@@H]1C(=O)N(C)c2cnc(Nc3ccc(C(=O)NC4CCN(C)CC4)cc3OC)nc2N1C1CCCC1
# How it was run: (§1)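 Quantification of soluble protein used TMTpro 16plex LC-MS/MS, with channel sums equalised. Samples were the supernatant after 21,000xg for 90 min of pooled aliquots from K562 cells (2×10^6 cells/mL) treated with 10 μM compound for 30 min, heated for 3 min over 48°C-58°C, and extracted in PBS with 0.5% NP-40 at 4°C. Values, from duplicates, describe thermal stability against control samples on a log2 fold-change scale.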
# [2] = compound: CC[C@@H]1C(=O)N(C)c2cnc(Nc3ccc(C(=O)N[C@H]4CC[C@H](N5CCN(CC6CC6)CC5)CC4)cc3OC)nc2N1C(C)C [volasertib]
# How it was run: as §1
# [3] = compound: CC[C@H](C)N1C=C(C2=C(C=C(C=C21)C3=CN=C(C=C3)N4CCNCC4)C(=O)NCC5=C(C=C(NC5=O)C)C)C
# How it was run: as §1
# [4] = compound: CC[C@H](C)[C@@H](C(=O)N[C@@H]([C@@H](C)O)C(=O)N[C@@H](CC(C)C)C(=O)[C@]1(CO1)C)NC(=O)[C@H]([C@@H](C)CC)N(C)C(=O)C [epoxomicin]
# How it was run: as §1
# [5] = compound: CCn1c(C(=O)N(C2CC2)C2CC2)cc2c3c(ncn3C)c(Nc3cc(C)n(C)n3)nc21
# How it was run: as §1
# [6] = compound: CCn1cc(-c2ccnc3[nH]c(-c4cccc(CN(C)C)c4)cc23)c(-c2ccc(NC(=O)N(C)C)cc2)n1
# How it was run: as §1
# [7] = compound: CN(C)CC(=O)Nc1ccc2[nH]c(=O)c3ccccc3c2c1
# How it was run: as §1
# [8] = compound: CN(CCOC1=CC=C(C=C1)C[C@H]2C(=O)NC(=O)S2)C3=CC=CC=N3 (racemic) [rosiglitazone]
# How it was run: as §1
# [9] = compound: CN1C2=C(C3=C1C(=O)N(N=C3)CC4=CC(=CC=C4)N)SC(=C2)S(=O)C
# How it was run: as §1
# [10] = compound: CN1CCC(CNc2ccc3ncc(-c4cccc(OC(F)(F)F)c4)n3n2)CC1
# How it was run: as §1
# Chain of UniProt Q8N122 (Q8N122 whole entry, looked up): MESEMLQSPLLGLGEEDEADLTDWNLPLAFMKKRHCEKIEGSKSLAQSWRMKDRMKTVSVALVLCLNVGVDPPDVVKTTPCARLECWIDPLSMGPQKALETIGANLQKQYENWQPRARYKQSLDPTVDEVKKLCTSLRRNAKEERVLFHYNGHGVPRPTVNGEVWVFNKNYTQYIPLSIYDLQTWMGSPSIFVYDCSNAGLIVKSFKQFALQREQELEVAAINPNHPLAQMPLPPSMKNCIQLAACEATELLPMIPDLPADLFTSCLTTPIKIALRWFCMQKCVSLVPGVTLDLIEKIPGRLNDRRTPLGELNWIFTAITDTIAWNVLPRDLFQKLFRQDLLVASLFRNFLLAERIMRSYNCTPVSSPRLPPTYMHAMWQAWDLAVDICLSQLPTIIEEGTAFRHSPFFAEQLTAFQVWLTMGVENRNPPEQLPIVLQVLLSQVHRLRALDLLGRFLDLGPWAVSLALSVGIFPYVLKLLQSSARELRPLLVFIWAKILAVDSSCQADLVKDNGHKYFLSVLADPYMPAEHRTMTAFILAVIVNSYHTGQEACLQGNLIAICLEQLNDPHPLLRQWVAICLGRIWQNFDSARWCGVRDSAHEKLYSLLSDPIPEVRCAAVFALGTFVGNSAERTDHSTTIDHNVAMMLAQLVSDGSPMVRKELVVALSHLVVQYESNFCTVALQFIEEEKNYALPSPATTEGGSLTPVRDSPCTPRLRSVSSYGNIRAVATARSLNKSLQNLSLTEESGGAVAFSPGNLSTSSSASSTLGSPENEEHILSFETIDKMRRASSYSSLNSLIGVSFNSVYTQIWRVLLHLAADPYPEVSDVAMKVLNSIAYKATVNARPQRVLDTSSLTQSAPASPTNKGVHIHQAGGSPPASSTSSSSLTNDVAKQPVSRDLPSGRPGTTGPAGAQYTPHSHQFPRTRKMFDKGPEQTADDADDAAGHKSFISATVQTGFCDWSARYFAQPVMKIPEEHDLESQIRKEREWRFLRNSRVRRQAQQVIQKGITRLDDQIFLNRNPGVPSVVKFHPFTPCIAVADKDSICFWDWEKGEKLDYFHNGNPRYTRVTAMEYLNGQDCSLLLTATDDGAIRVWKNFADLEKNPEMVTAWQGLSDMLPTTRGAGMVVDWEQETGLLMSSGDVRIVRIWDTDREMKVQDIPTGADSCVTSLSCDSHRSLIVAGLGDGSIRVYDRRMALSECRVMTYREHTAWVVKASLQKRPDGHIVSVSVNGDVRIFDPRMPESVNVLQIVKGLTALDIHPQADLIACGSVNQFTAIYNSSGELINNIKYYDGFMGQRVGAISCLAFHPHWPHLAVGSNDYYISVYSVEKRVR
# Chain of UniProt Q6NUM9 (Q6NUM9 whole entry, looked up): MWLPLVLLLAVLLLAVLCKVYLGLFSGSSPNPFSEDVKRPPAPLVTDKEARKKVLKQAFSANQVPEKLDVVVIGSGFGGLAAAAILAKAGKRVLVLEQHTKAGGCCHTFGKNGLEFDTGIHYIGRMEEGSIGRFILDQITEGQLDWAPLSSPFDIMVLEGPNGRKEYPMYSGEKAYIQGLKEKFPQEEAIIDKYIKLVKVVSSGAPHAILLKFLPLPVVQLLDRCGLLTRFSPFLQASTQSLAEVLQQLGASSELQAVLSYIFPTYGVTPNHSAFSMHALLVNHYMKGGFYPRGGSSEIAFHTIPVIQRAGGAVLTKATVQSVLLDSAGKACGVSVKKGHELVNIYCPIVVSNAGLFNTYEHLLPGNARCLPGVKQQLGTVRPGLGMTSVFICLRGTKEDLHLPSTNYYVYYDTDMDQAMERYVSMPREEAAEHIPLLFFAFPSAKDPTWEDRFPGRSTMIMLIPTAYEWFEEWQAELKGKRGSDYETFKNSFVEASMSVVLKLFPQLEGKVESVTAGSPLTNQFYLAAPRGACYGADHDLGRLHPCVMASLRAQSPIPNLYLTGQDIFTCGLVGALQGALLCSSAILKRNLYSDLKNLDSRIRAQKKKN
# Chain of UniProt Q9BY42 (Q9BY42 whole entry, looked up): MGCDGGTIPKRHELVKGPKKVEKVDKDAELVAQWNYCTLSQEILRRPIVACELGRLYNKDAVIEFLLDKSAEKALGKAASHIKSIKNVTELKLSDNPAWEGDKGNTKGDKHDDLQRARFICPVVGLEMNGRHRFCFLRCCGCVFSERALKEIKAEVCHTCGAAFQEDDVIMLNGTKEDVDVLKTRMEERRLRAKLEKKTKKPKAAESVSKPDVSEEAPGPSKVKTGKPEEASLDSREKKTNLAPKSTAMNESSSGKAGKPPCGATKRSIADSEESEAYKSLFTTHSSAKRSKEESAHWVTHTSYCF
# Chain of UniProt Q9UKL0 (Q9UKL0 whole entry, looked up): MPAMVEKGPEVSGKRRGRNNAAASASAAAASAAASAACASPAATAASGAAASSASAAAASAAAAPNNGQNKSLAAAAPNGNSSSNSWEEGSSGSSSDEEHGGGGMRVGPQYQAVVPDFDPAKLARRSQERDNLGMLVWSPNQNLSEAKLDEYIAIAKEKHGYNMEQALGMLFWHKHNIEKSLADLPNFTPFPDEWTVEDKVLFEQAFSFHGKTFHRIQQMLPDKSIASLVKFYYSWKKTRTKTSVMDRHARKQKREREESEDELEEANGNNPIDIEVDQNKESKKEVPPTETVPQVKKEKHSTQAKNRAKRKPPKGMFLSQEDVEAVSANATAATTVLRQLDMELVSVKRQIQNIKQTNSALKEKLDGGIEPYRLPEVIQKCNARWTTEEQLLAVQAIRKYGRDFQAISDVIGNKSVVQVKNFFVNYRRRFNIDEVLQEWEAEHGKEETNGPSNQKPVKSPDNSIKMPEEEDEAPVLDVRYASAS
# Chain of UniProt Q8NBN7 (Q8NBN7 whole entry, looked up): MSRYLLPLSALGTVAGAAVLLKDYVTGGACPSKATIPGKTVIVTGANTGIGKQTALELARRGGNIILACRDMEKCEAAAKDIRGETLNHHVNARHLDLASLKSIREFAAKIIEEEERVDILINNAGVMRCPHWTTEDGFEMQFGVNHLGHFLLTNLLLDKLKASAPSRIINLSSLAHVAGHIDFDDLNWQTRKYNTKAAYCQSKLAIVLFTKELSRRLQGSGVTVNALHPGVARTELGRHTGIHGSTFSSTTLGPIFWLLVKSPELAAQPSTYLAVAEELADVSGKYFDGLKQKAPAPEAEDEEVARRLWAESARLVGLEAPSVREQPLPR
# Chain of UniProt Q13530 (Q13530 whole entry, looked up): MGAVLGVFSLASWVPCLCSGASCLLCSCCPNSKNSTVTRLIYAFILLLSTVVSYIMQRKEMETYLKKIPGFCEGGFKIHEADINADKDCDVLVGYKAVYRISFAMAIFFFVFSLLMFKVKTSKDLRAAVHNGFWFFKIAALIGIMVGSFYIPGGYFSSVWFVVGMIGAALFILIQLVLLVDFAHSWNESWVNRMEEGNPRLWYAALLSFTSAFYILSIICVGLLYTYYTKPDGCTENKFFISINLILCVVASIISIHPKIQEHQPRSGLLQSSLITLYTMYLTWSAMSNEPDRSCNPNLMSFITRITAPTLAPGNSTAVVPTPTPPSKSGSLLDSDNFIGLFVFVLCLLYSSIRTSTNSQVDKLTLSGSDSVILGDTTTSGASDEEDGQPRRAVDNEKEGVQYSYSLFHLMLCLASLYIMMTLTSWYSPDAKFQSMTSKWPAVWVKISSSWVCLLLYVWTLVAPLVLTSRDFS
# Chain of UniProt Q99719 (Q99719 whole entry, looked up): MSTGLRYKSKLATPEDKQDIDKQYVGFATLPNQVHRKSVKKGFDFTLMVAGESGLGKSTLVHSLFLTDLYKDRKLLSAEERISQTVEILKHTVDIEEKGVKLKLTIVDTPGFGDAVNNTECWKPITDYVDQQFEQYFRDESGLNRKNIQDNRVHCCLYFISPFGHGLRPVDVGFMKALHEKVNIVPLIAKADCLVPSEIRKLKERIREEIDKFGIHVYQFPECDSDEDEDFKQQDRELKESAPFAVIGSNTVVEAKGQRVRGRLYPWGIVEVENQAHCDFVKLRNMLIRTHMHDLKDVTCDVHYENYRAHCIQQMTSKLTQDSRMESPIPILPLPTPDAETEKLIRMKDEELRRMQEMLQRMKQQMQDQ
# Chain of UniProt P27694 (P27694 whole entry, looked up): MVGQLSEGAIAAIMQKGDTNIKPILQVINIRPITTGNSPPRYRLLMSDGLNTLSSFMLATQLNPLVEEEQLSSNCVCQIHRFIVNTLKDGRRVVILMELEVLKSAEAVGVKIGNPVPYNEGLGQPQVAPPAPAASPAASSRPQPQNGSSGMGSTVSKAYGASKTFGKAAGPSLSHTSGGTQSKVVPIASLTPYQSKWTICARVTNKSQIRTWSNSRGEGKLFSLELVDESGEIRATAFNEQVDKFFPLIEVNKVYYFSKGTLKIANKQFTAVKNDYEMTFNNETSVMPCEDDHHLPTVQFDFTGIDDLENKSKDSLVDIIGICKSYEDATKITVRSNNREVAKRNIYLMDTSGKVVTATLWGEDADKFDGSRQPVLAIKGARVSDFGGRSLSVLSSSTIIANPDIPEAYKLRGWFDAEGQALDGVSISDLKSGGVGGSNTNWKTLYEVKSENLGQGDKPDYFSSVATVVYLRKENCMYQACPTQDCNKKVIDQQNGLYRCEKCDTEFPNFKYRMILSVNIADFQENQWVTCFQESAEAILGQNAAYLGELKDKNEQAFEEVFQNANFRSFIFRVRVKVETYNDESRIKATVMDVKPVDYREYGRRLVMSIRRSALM
# Chain of UniProt Q9H082 (Q9H082 whole entry, looked up): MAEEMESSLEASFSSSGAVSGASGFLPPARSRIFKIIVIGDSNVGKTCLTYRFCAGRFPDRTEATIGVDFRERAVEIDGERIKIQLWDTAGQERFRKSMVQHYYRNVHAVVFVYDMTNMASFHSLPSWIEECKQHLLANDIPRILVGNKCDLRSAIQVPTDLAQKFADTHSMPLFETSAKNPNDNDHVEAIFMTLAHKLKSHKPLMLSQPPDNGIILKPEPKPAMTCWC
# Chain of UniProt Q8N0T1 (Q8N0T1 whole entry, looked up): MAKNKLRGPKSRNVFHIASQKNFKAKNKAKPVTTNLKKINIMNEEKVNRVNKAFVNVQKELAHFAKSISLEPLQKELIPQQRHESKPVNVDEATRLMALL
Target,log2 fold change [1],log2 fold change [2],log2 fold change [3],log2 fold change [4],log2 fold change [5],log2 fold change [6],log2 fold change [7],log2 fold change [8],log2 fold change [9],log2 fold change [10]
RDH10 (UniProt Q8IZV5),0.068,0.037,0.034,-0.026,-0.056,0.021,-0.006,0.021,-0.19,0.09
RBIS (UniProt Q8N0T1),0.105,0.06,-0.012,0.204,0.034,0.075,-0.108,-0.008,0.026,-0.034
RPTOR (UniProt Q8N122),-0.116,-0.237 (active),0.064,0.034,0.001,-0.08,0.03,0.034,-0.037,-0.197
RCOR1 (UniProt Q9UKL0),0.116,0.001,0.212,0.002,-0.002,-0.033,0.006,0.077,-0.024,-0.037
RRP12 (UniProt Q5JTH9),0.246,0,0.029,0.054,-0.036,-0.057,-0.046,0.026,0.066,0.161
ROCK2 (UniProt O75116),-0.033,-0.139,-0.009,0.063,-0.028,-0.178,0.007,0.177,-0.02,-0.042
SLC12A9 (UniProt Q9BXP2),0.014,-0.034,-0.016,0.059,0.037,-0.016,-0.02,0.034,-0.075,-0.136
SCG3 (UniProt Q8WXD2),0.04,0.134,-0.013,-0.119,0.048,0.035,-0.099,-0.027,-0.116,0.6 (active)
RPS3A (UniProt P61247),0.133,0.339,0.02,-0.124,0.028,0.114,-0.063,-0.064,0.138,0.105
RPS9 (UniProt P46781),0.203,0.339,0.02,-0.24,0.025,0.088,-0.095,-0.078,0.174,0.146
RPS18 (UniProt P62269),0.158,0.3,-0.011,-0.111,-0.029,0.057,-0.036,-0.11,0.096,0.11
SENP6 (UniProt Q9GZR1),-0.086,-0.07,-0.044,-0.039,0.029,-0.022,-0.017,0.004,-0.014,-0.038
RPA1 (UniProt P27694),-0.108,-0.326 (active),0.083,0.09,-0.028,-0.02,0.044,0.063,-0.048,-0.079
RANBP2 (UniProt P49792),0.058,-0.006,-0.008,0,-0.063,0.099,0.026,0.03,-0.033,-0.052
SELENOH (UniProt Q8IZQ5),0.001,0.01,-0.05,0.058,0.024,-0.051,0.041,-0.002,0.084,0.065
RBM17 (UniProt Q96I25),-0.08,-0.422 (active),0.085,0.066,-0.271,-0.059,0.048,0.099,0.088,-0.037
SDHAF2 (UniProt Q9NX18),0.089,0.093,-0.081,-0.057,0.053,0.06,-0.004,0.02,0.037,0.045
SCAMP2 (UniProt O15127),-0.009,0.052,-0.01,0.001,0.065,0.043,0.061,-0.043,-0.006,-0.1
RMC1 (UniProt Q96DM3),-0.192,-0.416 (active),0.095,-0.025,-0.041,0.042,-0.023,0.005,-0.039,-0.146
SERINC3 (UniProt Q13530),0.165,0.075,-0.144,-0.092,0.029,-0.064,0.043,0.049,-0.014,0.046
RAB5IF isoform 5 (UniProt Q9BUV8),-0.025,0.036,-0.129,0.017,0.011,-0.056,-0.031,0.028,0.003,0.092
RTF2 (UniProt Q9BY42),-0.18,-0.45 (active),0.003,0.118,-0.049,0.012,0.005,-0.055,-0.017,0.161
RDH13 (UniProt Q8NBN7),-0.154,-0.06,0.06,0.022,0.009,-0.058,0.051,0.013,-0.059,-0.318 (active)
RAC3 (UniProt P60763),0.039,0.075,-0.082,-0.008,0.051,-0.149,0,0,-0.095,0.035
RAB33B (UniProt Q9H082),-0.016,-0.014,-0.04,-0.009,-0.005,0.09,-0.031,0.033,-0.067,-0.006
SEC24A (UniProt O95486),-0.077,-0.253 (active),0.018,0.055,-0.05,0.003,0.065,0.051,-0.054,-0.029
RPS2 (UniProt P15880),0.168,0.348,0.021,-0.191,0.045,0.119,-0.108,-0.092,0.195,0.086
SAMSN1 isoform 3 (UniProt Q9NSI8),-0.069,-0.153,0.026,0.018,-0.02,-0.065,0.017,0.067,0,-0.253 (active)
RETSAT (UniProt Q6NUM9),-0.073,-0.073,0.024,-0.003,-0.083,-0.012,0.036,0.042,-0.011,0.053
SEPTIN5 (UniProt Q99719),0.03,0.047,-0.003,-0.025,0.016,-0.052,-0.019,0.032,-0.09,-0.009
